IL1B secr inh: qHTS for Inhibitors of Inflammasome Signaling: IL-1-beta AlphaLISA Primary Screen. THP-1 LPS/ATP IL-1B secretion, AlphaLISA, 16 h; active compounds read low. AID 743279, 2014. hit rate 4.7% among 360,000. activity change, % at 57.5 µM; in the data active = activity change below about -50%; inconclusive = mostly about -30% to -49%; note: % is set by controls: 0 for no effect and ±100 for the full control effect
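Secreted IL-1B measured by AlphaLISA bead assay after 16 h compound exposure of THP-1 cells; compounds (final up to 57.5 uM) added 1 h before LPS (250 ng/mL) and ATP (1.25 mM) stimulation; lower signal means less secretion.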
DT40 TDP1 CPT: qHTS for Inhibitors of human tyrosyl-DNA phosphodiesterase 1 (TDP1): qHTS in cells in presence of CPT | chicken DT40 Tdp1-/-;hTDP1 cells + 20 nM CPT, ATP luminescence, 48 h | Potency, µM (titrated, usually from 46.2 µM), inactives show at the highest dose activity change, negative = growth inhibition, usual class: inhibitors | hit rate 12% among 420,000 | AID 686979, 2013; note: potency is the fitted concentration of half-maximal effect; % is set by controls: 0 for no effect and ±100 for the full control effect; nearly all actives have a fitted effect of over 55% in size
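Cell growth measured by CellTiter-Glo luminescence after a minimum 48 h, 37 C compound exposure with 20 nM CPT in Tdp1-knockout DT40 cells stably expressing hTDP1, seeded 400/well; qHTS titration format.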
HepG2 tox: qHTS for Inhibitors of TGF-b: Cytotox Counterscreen; hit rate 0.76% among 410,000; HepG2 CAGA-GFP viability, ATP luminescence, 18 h; AID 588856, 2011; Potency, µM (doses to about 46.1 µM), without a hit: at the top dose activity change, negative = cytotoxicity, usual class: cytotoxic; note: potency is the fitted concentration of half-maximal effect
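CellTiter-Glo luminescence gave cytotoxicity after 18 hours at 37 degrees C. The cells were HepG2 CAGA-GFP in 1% FBS DMEM, stimulated with 500 pg/mL TGF-beta after compound addition. %Activity was normalised to no-cell wells (complete cell-killing) and DMSO (no toxicity), and curves were fitted and classified.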
DT40 TDP1 no CPT: qHTS for Inhibitors of human tyrosyl-DNA phosphodiesterase 1 (TDP1): qHTS in cells in absence of CPT; DT40 Tdp1-/- hTDP1 cells, no CPT, ATP luminescence, 48 h; Potency, µM (titrated, usually from 46.2 µM), inactives show at the top dose activity change, negative = growth inhibition, actives largely listed as inhibitors; hit rate 15% among 420,000; AID 686978, 2013; note: potency is the fitted concentration of half-maximal effect; % is set by controls: 0 for no effect and ±100 for the full control effect; nearly all actives have a fitted effect of over 55% in size
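Seeded 400 DT40-hTDP1 cells/well (vehicle DMSO, no 20 nM CPT); pinned compounds; ≥48 hr at 37 °C; CellTiter-Glo luminescence as viability measure.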
TDP1 block: qHTS Assay for Inhibitors of Tyrosyl-DNA Phosphodiesterase (TDP1); recombinant TDP1, AlphaScreen DNA substrate cleavage; Potency, µM (titrated, usually from 130 µM), for inactives: at the top dose activity change, negative = inhibition, most hits filed as inhibitors; hit rate 0.28% among 350,000; note: potency is the fitted concentration of half-maximal effect; % is set by controls: 0 for no effect and ±100 for the full control effect; nearly all actives have a fitted effect of over 40% in size
Target sequence (Q9NUW8 whole entry, looked up): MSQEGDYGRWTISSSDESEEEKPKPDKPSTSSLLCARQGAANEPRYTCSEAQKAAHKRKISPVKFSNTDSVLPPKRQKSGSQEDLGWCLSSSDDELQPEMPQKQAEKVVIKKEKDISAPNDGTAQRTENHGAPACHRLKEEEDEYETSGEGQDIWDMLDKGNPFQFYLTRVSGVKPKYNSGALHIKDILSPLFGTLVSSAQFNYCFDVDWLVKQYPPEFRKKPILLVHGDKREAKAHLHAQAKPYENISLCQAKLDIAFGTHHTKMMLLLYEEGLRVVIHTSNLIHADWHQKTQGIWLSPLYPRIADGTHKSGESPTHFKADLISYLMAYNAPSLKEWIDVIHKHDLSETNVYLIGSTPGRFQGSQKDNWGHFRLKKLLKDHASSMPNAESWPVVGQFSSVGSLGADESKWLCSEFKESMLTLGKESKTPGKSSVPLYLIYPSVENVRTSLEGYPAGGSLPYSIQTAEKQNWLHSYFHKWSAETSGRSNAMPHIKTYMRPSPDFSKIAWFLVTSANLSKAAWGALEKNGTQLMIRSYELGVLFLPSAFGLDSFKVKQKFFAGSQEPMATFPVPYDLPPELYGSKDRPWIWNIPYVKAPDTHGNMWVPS
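Signal: AlphaScreen proximity between streptavidin donor and anti-FITC acceptor beads on intact substrate. Reaction: Tdp1 1 nM, substrate 15 nM final, 5 min RT after 15 min compound preincubation.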
TGFb SMAD3 inh: qHTS for Inhibitors of TGF-b; Potency, µM (highest dose often 46.1 µM), for inactives: top-dose activity, negative = inhibition, hits mostly inhibitors; AID 588855, 2011; HepG2 CAGA-GFP TGF-b/SMAD3 reporter, GFP fluorescence, 18 h; TGF-beta stimulated, 500 pg/mL final; hit rate 1.2% among 410,000; note: potency is the fitted concentration of half-maximal effect; % is set by controls: 0 for no effect and ±100 for the full control effect; nearly all actives have a fitted effect of over 65% in size
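GFP signal (ex488/em500-530) from TGF-beta-stimulated HEPG2 CAGA-GFP cells, 500 pg/mL final, 18 h at 37 degrees C in DMEM plus 1% FBS, normalized to unstimulated and DMSO-stimulated controls.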
Numbers without * were called inactive; [ ] = dose if it differs, or a comment. Sampled rows, rich in hits. Any-hit rate of the full collection: about 19%. Unless noted, calls come from the whole dose curve; as a rule, active = well fitted curve in the direction sought with a large enough effect; inconclusive = small, poorly fitted or top-dose-only effect, or another doubt; inactive = no such curve, though single readings can be large; an effect the other way counts as inactive or inconclusive.

Screening O=[N+]([O-])c1ccc(O)c(-c2nc(-c3ccccc3)c(-c3cccs3)[nH]2)c1 returned IL1B secr inh -4, DT40 TDP1 CPT 21µM*, HepG2 tox -52%, DT40 TDP1 no CPT 18µM*, TDP1 block 9% and TGFb SMAD3 inh -17%.
`COc1ccc(S(=O)(=O)N2CCN(Cc3ccc(Cl)cc3)CC2)cc1` gave IL1B secr inh -65*, DT40 TDP1 CPT inconclusive, HepG2 tox -27%, DT40 TDP1 no CPT inconclusive, TDP1 block -12% and TGFb SMAD3 inh -26%.
Screening COc1ccc(-c2noc(-c3csc([C@@H]4C[C@H](O)[C@@H](CO)O4)n3)n2)cc1OC returned IL1B secr inh -17, DT40 TDP1 CPT inconclusive, HepG2 tox -10%, DT40 TDP1 no CPT inconclusive and TGFb SMAD3 inh 1%.
For CN(C)c1c(Cl)cc(/C=C2\C=Cc3ccccc32)cc1Cl the results were DT40 TDP1 CPT inconclusive, HepG2 tox -30%, DT40 TDP1 no CPT inconclusive and TGFb SMAD3 inh -3%.
For COc1ccccc1N(CC1CO1)S(=O)(=O)c1ccccc1 (centres undefined) the results were IL1B secr inh -7, DT40 TDP1 CPT inconclusive, HepG2 tox -19%, DT40 TDP1 no CPT inconclusive and TGFb SMAD3 inh inconclusive.
Screening Cn1c(-c2ccc3nc(N)sc3c2)nc2cc(N)ccc21 returned IL1B secr inh -24, DT40 TDP1 CPT inconclusive, HepG2 tox -12%, DT40 TDP1 no CPT 23µM*, TDP1 block inconclusive and TGFb SMAD3 inh -15%.
`COc1ccccc1C(=O)N1CCN(c2nc3cc(C)c(C)cc3cc2C#N)CC1` gave IL1B secr inh -67*, DT40 TDP1 CPT 18µM*, HepG2 tox -6%, DT40 TDP1 no CPT 16µM*, TDP1 block 3% and TGFb SMAD3 inh inconclusive.
`c1ccc(CNc2oc(-c3ccccc3)nc2-c2ccccc2)cc1` gave TDP1 block 4%.
For Cc1ccsc1C(=O)C1CCCN(Cc2cccn2-c2ccc(Cl)cn2)C1 (centres undefined) the results were IL1B secr inh -76*, DT40 TDP1 CPT 23µM*, HepG2 tox -29%, DT40 TDP1 no CPT 26µM*, TDP1 block 5% and TGFb SMAD3 inh inconclusive.
COc1ccccc1NC(=O)c1nc(SCc2ccc(F)cc2)ncc1Cl was read as DT40 TDP1 CPT -20%, HepG2 tox -16%, DT40 TDP1 no CPT -10%, TDP1 block 2% and TGFb SMAD3 inh -1%.
For CC(=O)N1CCCc2cc(S(=O)(=O)N3CCCC(C(=O)N4CCN(c5cc(C)ccc5C)CC4)C3)ccc21 (centres undefined) the results were IL1B secr inh -78*, DT40 TDP1 CPT 6.5µM*, HepG2 tox -4%, DT40 TDP1 no CPT 6.5µM*, TDP1 block 13% and TGFb SMAD3 inh 13µM*.
O=C(NC1CCCCCCC1)c1ccccc1-c1ccccc1 was read as IL1B secr inh -14, DT40 TDP1 CPT inconclusive, HepG2 tox -8%, DT40 TDP1 no CPT inconclusive, TDP1 block 0% and TGFb SMAD3 inh 2%.
For C=CC(=O)N1C/C(=C/c2ccc(F)cc2)C(=O)/C(=C\c2ccc(F)cc2)C1 the results were IL1B secr inh -84*, DT40 TDP1 CPT 0.82µM*, HepG2 tox 20µM*, DT40 TDP1 no CPT -104% and TGFb SMAD3 inh inconclusive.
Cc1cc(O)c(C(C[N+](=O)[O-])c2ccc(Cl)cc2Cl)c(=O)o1 (centres undefined) was read as IL1B secr inh 1, DT40 TDP1 CPT 18µM*, HepG2 tox -54%, DT40 TDP1 no CPT 16µM*, TDP1 block -4% and TGFb SMAD3 inh inconclusive.
For COc1ccc(CCNc2oc(COc3cccc(C)c3)nc2C#N)cc1OC the results were DT40 TDP1 CPT inconclusive, HepG2 tox -35%, DT40 TDP1 no CPT 23µM* and TGFb SMAD3 inh inconclusive.
Screening CC1CN(S(=O)(=O)c2cccc(C(=O)OCCOc3ccccc3)c2)CC(C)O1 (centres undefined) returned IL1B secr inh -4, DT40 TDP1 CPT 21µM*, HepG2 tox -5%, DT40 TDP1 no CPT inconclusive, TDP1 block -9% and TGFb SMAD3 inh -3%.
`C=CCn1c(SCC(=O)Nc2sccc2C(N)=O)nc2ccc(Cl)cc2c1=O` gave IL1B secr inh -6, DT40 TDP1 CPT 15µM*, HepG2 tox -24%, DT40 TDP1 no CPT 16µM*, TDP1 block -3% and TGFb SMAD3 inh -17%.
CCc1nc2c(OCc3ccc(F)cc3)cccn2c1N(C)C(=O)C(C)C was read as IL1B secr inh 2, DT40 TDP1 CPT -25%, HepG2 tox -11%, DT40 TDP1 no CPT inconclusive and TGFb SMAD3 inh 8%.
For CCOC(=O)[C@]12CCCC=C1N(Cc1ccc3c(c1)OCO3)C(=O)[C@H](CC(=O)NCCCCc1ccccc1)C2 the results were IL1B secr inh -63*, DT40 TDP1 CPT inconclusive and DT40 TDP1 no CPT 21µM*.
CCOC(=O)c1ccc(CSC(=N)N)o1 was read as IL1B secr inh -12, DT40 TDP1 CPT 29µM*, HepG2 tox -13%, DT40 TDP1 no CPT inconclusive, TDP1 block -3% and TGFb SMAD3 inh -6%.
For Cc1cccc2nc3ccccc3cc12 the results were IL1B secr inh -25, DT40 TDP1 CPT 14%, HepG2 tox 3%, DT40 TDP1 no CPT -17% and TGFb SMAD3 inh -16%.
Screening Cc1cc(OCC(=O)N2CCc3ccccc3C2)c2c(-c3ccccc3)cc(=O)oc2c1 returned IL1B secr inh -26, DT40 TDP1 CPT 23µM*, HepG2 tox -1%, DT40 TDP1 no CPT inconclusive, TDP1 block 2% and TGFb SMAD3 inh inconclusive.
Screening CC(=O)c1ccc(OC(=O)Cc2cccc3ccccc23)cc1 returned IL1B secr inh 24, DT40 TDP1 CPT 2%, HepG2 tox -4%, DT40 TDP1 no CPT 9% and TGFb SMAD3 inh 2%.
For Cc1sc2ncn(CC(=O)N3CCN(c4cccc(Cl)c4)CC3)c(=O)c2c1S(=O)(=O)N1CCN(c2ncccn2)CC1 the results were DT40 TDP1 CPT -19%, HepG2 tox -3%, DT40 TDP1 no CPT -26%, TDP1 block 3% and TGFb SMAD3 inh -16%.
For Cc1cc(NC(=O)CN(C)S(=O)(=O)c2ccc3c(c2)CCC(=O)N3)ccc1Br the results were DT40 TDP1 CPT 29µM*, HepG2 tox -19%, DT40 TDP1 no CPT 21µM*, TDP1 block 2% and TGFb SMAD3 inh -13%.

High-throughput results: PubChem, National Center for Advancing Translational Sciences (NCATS)
